Where a name gives a salt, the structure may show the parent alone.
Key:
Details in all cases: 10 µM; exposure time 6 h
[1] = tested on: Danio rerio larvae (5 dpf); experiment: difference in excitability vs DMSO (percentage points); higher = more excitable than DMSO
Procedure, shortened: (§1)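 In 96-well plates, 48 wild-type zebrafish larvae aged 5 dpf per compound received 100 µL egg water with library compound at 10 µM final for 6 h. Three hours into this, a 3-h programme of moving lines and 100 ms, 400Hz tones ran at 28.5 ℃ while plates were photographed every 6 s. Z-LaP Tracker scored the behaviours, and each is given as the compound mean minus the vehicle control mean in percentage points.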

[2] = tested on: Danio rerio larvae (5 dpf); experiment: difference in startle response vs DMSO (percentage points); higher = stronger startle than DMSO
Procedure, shortened: as §1

[3] = tested on: Danio rerio larvae (5 dpf); experiment: difference in activity during first hour vs DMSO (percentage points); higher = more activity than DMSO
Procedure, shortened: as §1

[4] = tested on: Danio rerio larvae (5 dpf); experiment: difference in habituation to acoustic stimuli vs DMSO (percentage points); higher = more habituation than DMSO
Procedure, shortened: as §1

[5] = tested on: Danio rerio larvae (5 dpf); experiment: difference in combined optomotor response to red, green and blue moving lines vs DMSO (percentage points); higher = stronger optomotor response than DMSO
Procedure, shortened: as §1

| Compound | difference in excitability [1] | difference in startle response [2] | difference in activity during first hour [3] | difference in habituation to acoustic stimuli [4] | difference [5] |
| --- | --- | --- | --- | --- | --- |
| CCCc1nc(C)c2c(=O)nc(-c3cc(S(=O)(=O)N4CCN(CC)CC4)ccc3OCC)[nH]n12 [Vardenafil (hydrochloride hydrate)] | 4.29 | 1.36 | 0.203 | 5.85 | 12.9 |
| CC1=C(/C=C/C(C)=C\C=C\C(C)=C\C(=O)O)C(C)(C)CCC1 [9-cis-Retinoic Acid] | 5.5 | -1.66 | 5.1 | 10.2 | 2.9 |
| Cc1nc2c([nH]1)-c1ccccc1N(C(=O)c1ccc(NC(=O)c3ccccc3-c3ccccc3)cc1)CC2 [Conivaptan (hydrochloride)] | 12.9 | 4.28 | -10.7 | 3.17 | -0.877 |
| O=C1CCc2cc(OCCCCc3nnnn3C3CCCCC3)ccc2N1 [Cilostazol] | 12.6 | 2.9 | 11.7 | -4.79 | 0.57 |
| CCN(CC)CCNC(=O)c1c(C)[nH]c(/C=C2\C(=O)Nc3ccc(F)cc32)c1C [Sunitinib (malate)] | 17.6 | -2.13 | -4 | 0.523 | -0.123 |
| Nc1nc(=O)c2nc(CNc3ccc(C(=O)N[C@@H](CCC(=O)O)C(=O)O)cc3)cnc2[nH]1 [Folic Acid] | 7.04 | -0.204 | 15.5 | 2.6 | 6.5 |
| CC#C[C@]1(O)CC[C@H]2[C@@H]3CCC4=CC(=O)CCC4=C3[C@@H](c3ccc(N(C)C)cc3)C[C@@]21C [Mifepristone] | 10.2 | -2.97 | -9.36 | 0.759 | 4.72 |
| COc1ccc(OC)c(C(O)CNC(=O)CN)c1 (stereo not given) [Midodrine (hydrochloride)] | 7.59 | -5.94 | 6.73 | 0.23 | 5.44 |
| CC(C[N+](C)(C)C)OC(N)=O (stereo not given) [Bethanechol (chloride)] | 1.05 | -0.356 | -9.77 | 0.388 | -6.5 |
| O=C(NC1CCN(CCCCC2(C(=O)NCC(F)(F)F)c3ccccc3-c3ccccc32)CC1)c1ccccc1-c1ccc(C(F)(F)F)cc1 [Lomitapide] | 17 | -3.26 | -7.94 | -2.68 | -5.57 |
| CN(C)CC[C@@H](c1ccc(Cl)cc1)c1ccccn1 [Dexchlorpheniramine (maleate)] | 5.44 | 3.98 | -18.8 | 1.79 | -3.17 |
| COc1c(C)c2c(c(O)c1C/C=C(\C)CCC(=O)O)C(=O)OC2 [Mycophenolic Acid] | 2.6 | 4.16 | -1.66 | -0.729 | 8.73 |
| COc1ccc2cc(CCC(C)=O)ccc2c1 [Nabumetone] | 0.732 | -0.884 | 1.19 | -1.53 | 0.192 |
| NCCC(O)(P(=O)(O)O)P(=O)(O)O [Pamidronate (sodium salt)] | 9.47 | 4.04 | -2.6 | -0.604 | 2.29 |
| O=C(O)COCCN1CCN([C@H](c2ccccc2)c2ccc(Cl)cc2)CC1 [(R)-Cetirizine (hydrochloride)] | 5.78 | -3.02 | -1.26 | 6.23 | 5.37 |
| CC(=O)OCC(=O)[C@@]12OC3(CCCC3)O[C@@H]1C[C@H]1[C@@H]3CCC4=CC(=O)C=C[C@]4(C)[C@@]3(F)[C@@H](O)C[C@@]12C [Amcinonide] | 8.43 | 5.38 | -7.56 | -0.863 | 4.08 |
| CC(=O)N[C@@H](CS)C(=O)O [N-acetyl-L-Cysteine] | -2.2 | 3.63 | 14.1 | -5.17 | -0.176 |
| CC(C)(C)C(O)/C=C/c1ccc2c(c1)OCO2 (stereo not given) [Stiripentol] | -5.22 | 0.0472 | 3.85 | -4.89 | 7.37 |
| COc1cc2c(cc1OC)[C@@H](Cc1cc(OC)c(OC)c(OC)c1)[N+](C)(CCCOC(=O)CC/C=C/CCC(=O)OCCC[N+]1(C)CCc3cc(OC)c(OC)cc3[C@H]1Cc1cc(OC)c(OC)c(OC)c1)CC2 (stereo not given in full) [Mivacurium (chloride)] | 19.5 | -7.63 | -16.7 | 4.16 | 5.12 |
| CN1[C@@H]2CC[C@H]1C[C@@H](OC(c1ccccc1)c1ccccc1)C2 [Benztropine (mesylate)] | -5.24 | -9.21 | 27.7 | -9.38 | -1.29 |
| NC(=O)c1cn(Cc2c(F)cccc2F)nn1 [Rufinamide] | 3.01 | 4.27 | 8.13 | 0.975 | 7.5 |
| CCCc1nn(C)c2c(=O)[nH]c(-c3cc(S(=O)(=O)N4CCN(C)CC4)ccc3OCC)nc12 [Sildenafil Citrate] | 4.08 | -0.935 | -7.02 | -0.835 | 5.26 |
| Cc1ccc(NC(=O)c2ccc(CN3CCN(C)CC3)cc2)cc1Nc1nccc(-c2cccnc2)n1 [Imatinib (mesylate)] | 13.1 | 1.01 | -9.06 | 5.17 | -1.23 |
| C[C@@H]1O[C@@H]1P(=O)(O)O [Fosfomycin Trometamol] | 3.54 | -4.33 | -4.99 | -4.72 | -4.51 |
| C[C@H](Cc1cc2c(c(C(N)=O)c1)N(CCCO)CC2)NCCOc1ccccc1OCC(F)(F)F [Silodosin] | 15.3 | 3.54 | 3.31 | -5.47 | 4.97 |
| Cc1ccc(Cl)c(Nc2ccccc2C(=O)O)c1Cl [Meclofenamate (sodium salt)] | 11.1 | 12.4 | -18 | -13.1 | -19.7 |

| Compound | difference in excitability [1] | difference in startle response [2] | difference in activity during first hour [3] | difference in habituation to acoustic stimuli [4] | difference [5] |
| --- | --- | --- | --- | --- | --- |
| COc1cc([C@@H]2c3cc4c(cc3[C@@H](O[C@@H]3O[C@@H]5CO[C@@H](C)O[C@H]5[C@H](O)[C@H]3O)[C@H]3COC(=O)[C@H]23)OCO4)cc(OC)c1O [Etoposide] | -3.42 | 2.1 | -5.75 | 2.55 | -5.33 |
| Cc1[nH]c2ccccc2c1CCNCc1ccc(/C=C/C(=O)NO)cc1 [Panobinostat] | 7 | -4.96 | -8.62 | 3.43 | 1.65 |
| CN1C(=O)OC(C)(C)C1=O [Trimethadione] | 6.43 | 11.1 | -6 | 3.86 | -0.0394 |
| COc1ccccc1OCCNCC(O)COc1cccc2[nH]c3ccccc3c12 (stereo not given) [Carvedilol] | 21.2 | 2.07 | -3.13 | 0.913 | 3.65 |
| COc1cc(Nc2c(C#N)cnc3cc(OCCCN4CCN(C)CC4)c(OC)cc23)c(Cl)cc1Cl [Bosutinib] | 10.4 | 1.86 | -11.7 | -5.15 | 2.77 |
| NCCCC(N)(C(=O)O)C(F)F (racemic) [DL-α-Difluoromethylornithine (hydrochloride hydrate)] | -2.42 | -3.99 | 10.2 | 2.49 | 2.05 |
| COC(=O)[C@@H]1CC2=CC(=O)CC[C@]2(C)[C@@]23O[C@@H]2C[C@@]2(C)[C@@H](CC[C@@]24CCC(=O)O4)[C@H]13 [Eplerenone] | 2.31 | -5.25 | 4.97 | 4.87 | 4.83 |
| CC(C)(C(=O)O)c1ccc(C(O)CCCN2CCC(C(O)(c3ccccc3)c3ccccc3)CC2)cc1 (stereo not given) [Fexofenadine (hydrochloride)] | 4.09 | 2.98 | 11.3 | 0.612 | 5.51 |
| OC(CNCC(O)C1CCc2cc(F)ccc2O1)C1CCc2cc(F)ccc2O1 (stereo not given) [Nebivolol (hydrochloride)] | 9.49 | -4.14 | 2.55 | -2.7 | -10.6 |
| Cc1cn([C@H]2C[C@H](N=[N+]=[N-])[C@@H](CO)O2)c(=O)[nH]c1=O [Zidovudine] | 4.38 | -2.12 | 0.0973 | 1.67 | 6.8 |
| Cc1cccc(CN2CCN(C(c3ccccc3)c3ccc(Cl)cc3)CC2)c1 (stereo not given) [Meclizine (hydrochloride)] | 6.31 | -8.4 | 21.1 | -9.92 | -14.3 |
| CS(=O)(=O)c1cccc(C[C@H](NC(=O)c2c(Cl)cc3c(c2Cl)CCN(C(=O)c2ccc4ccoc4c2)C3)C(=O)O)c1 [Lifitegrast] | 5.68 | 2.04 | 16.5 | 0.0295 | 7.02 |
| CO/N=C(\C(=O)N[C@@H]1C(=O)N2C(C(=O)O)=C(CSc3nc(=O)c(O)nn3C)CS[C@H]12)c1csc(N)n1 [Ceftriaxone (sodium salt hydrate)] | 3.71 | 4.15 | 12 | -2.08 | 8.58 |
| COc1ccc(-n2nc(C(N)=O)c3c2C(=O)N(c2ccc(N4CCCCC4=O)cc2)CC3)cc1 [Apixaban] | -0.692 | -6.58 | 1.99 | 4.29 | 10.4 |
| CN(C)CCCC1(c2ccc(F)cc2)OCc2cc(C#N)ccc21 (stereo not given) [Citalopram (hydrobromide)] | 8.67 | -1.92 | -12.8 | -3.86 | -4.06 |
| N[C@@H]1CONC1=O [D-Cycloserine] | 6.37 | -2.86 | 4.38 | -2.22 | 10.3 |
| OCc1cc(C(O)CNCCCCCCOCCCCc2ccccc2)ccc1O (stereo not given) [Salmeterol (xinafoate)] | 12.9 | -5.05 | 20.1 | -7.62 | 7.79 |
| CC(C)(O)c1ccccc1CC[C@@H](SCC1(CC(=O)O)CC1)c1cccc(/C=C/c2ccc3ccc(Cl)cc3n2)c1 [Montelukast (sodium salt)] | 10.4 | 2.54 | -3.93 | 1.58 | 3.42 |
| Cc1ccc(-c2cc(C(F)(F)F)nn2-c2ccc(S(N)(=O)=O)cc2)cc1 [Celecoxib] | 6.16 | -9.06 | 2.67 | -10.4 | -6.28 |
| CCN(Cc1ccncc1)C(=O)C(CO)c1ccccc1 (stereo not given) [Tropicamide] | 1.51 | -4.55 | 14.3 | -1.41 | 6.16 |
| Nc1nnc(-c2cccc(Cl)c2Cl)c(N)n1 [Lamotrigine] | 4.96 | -1.15 | -6.88 | 4.75 | 8.87 |
| CCCC(CCC)C(=O)O [Valproic Acid (sodium salt)] | 1.2 | 1.47 | -1.97 | -8.1 | 3.32 |
| CCc1cc2c(cc1N1CCC(N3CCOCC3)CC1)C(C)(C)c1[nH]c3cc(C#N)ccc3c1C2=O | -3.24 | 3.84 | 9.56 | 0.995 | 0.182 |
| CC(C)Nc1cccnc1N1CCN(C(=O)c2cc3cc(NS(C)(=O)=O)ccc3[nH]2)CC1 [Delavirdine (mesylate)] | -2.46 | -1.52 | -9.21 | 7.6 | -2.16 |
| COc1ccc(Cl)cc1C(=O)NCCc1ccc(S(=O)(=O)NC(=O)NC2CCCCC2)cc1 [Glyburide (potassium salt)] | 9.95 | 5.16 | 10.9 | -3.8 | 7.83 |

— the supplement of paper PMC10515830
